Data as given in PubChem BioAssay AID1508602 (The Scripps Research Institute Molecular Screening Center, 2020).
Out of some 650,000 compounds screened, about 6,800 (1%) were called active. No stated cut-off is given here; in the data, active means activation above about 4.9%; inactive means the rest. The list comes from a sample in which actives are over-represented; it also holds similar structures and randomly drawn compounds.

molecular target: G-protein coupled receptor 151 (Homo sapiens) (UniProt Q8TDV0); test: activators of human GPR151, primary screen, cell-based, PathHunter beta-arrestin, luminescence (AID 1508602); conditions: PathHunter beta-arrestin GPR151 cells, at 11.2 µM, active compounds read high;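 further: 0% = median of compound wells and 100% = cells with positive control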
Sequence (Q8TDV0 whole entry, looked up): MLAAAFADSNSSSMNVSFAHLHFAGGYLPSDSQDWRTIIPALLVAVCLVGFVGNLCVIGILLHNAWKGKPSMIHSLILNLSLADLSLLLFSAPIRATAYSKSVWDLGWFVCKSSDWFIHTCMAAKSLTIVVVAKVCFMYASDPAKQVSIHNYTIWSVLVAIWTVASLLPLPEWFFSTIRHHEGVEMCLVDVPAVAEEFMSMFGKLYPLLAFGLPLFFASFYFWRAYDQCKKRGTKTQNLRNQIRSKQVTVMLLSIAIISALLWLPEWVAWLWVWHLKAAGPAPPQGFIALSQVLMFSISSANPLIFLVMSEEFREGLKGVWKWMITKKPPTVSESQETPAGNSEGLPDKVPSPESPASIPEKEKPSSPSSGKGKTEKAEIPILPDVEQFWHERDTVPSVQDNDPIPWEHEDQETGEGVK

Structure (SMILES) | activation
Cc1cc(C)cc(NC(=O)NC2CCN(CC(=O)Nc3cccc(Cl)c3C)CC2)c1 | 0.14% (inactive)
CSCCC(NC(C)=O)C(=O)OCC(=O)Nc1nnc(C(C)C)s1 (stereo unspecified) | -1.34% (inactive)
Cc1nc2ncnn2c(C)c1Cc1c(F)cccc1Cl | 0.47% (inactive)
CN1CC(=O)N2CCN(C(=O)OCc3ccccc3)C[C@@H]2C1=O | 5.14% (active)
COc1cc(-c2cncc(-c3cccc(C(=O)NCCN(C)C)c3)n2)cc(OC)c1OC | -0.823% (inactive)
O=C(COc1ccc(Cl)cc1Cl)NCc1nc(-c2ccccc2)no1 | -1.12% (inactive)
Cc1ccc(/C(O)=C2\C(=O)C(=O)N(c3nnc(C)s3)C2c2cccc(Oc3ccccc3)c2)cc1 (stereo unspecified) | 2.53% (inactive)
COc1ccc(C2(NC(=O)CCn3cnc4sc(C)c(C)c4c3=O)CCCCC2)cc1 | 4.94% (active)
O=C(c1ncoc1-c1cccs1)N1CCN(c2ccc(C(F)(F)F)cn2)CC1 | 0.0668% (inactive)
COc1ccc(NC(=O)CN(c2cc(OC)ccc2OC)S(C)(=O)=O)c(OC)c1 | 0.777% (inactive)
O=S(=O)(c1ccc(F)cc1)N1CCN(C(=S)NC2CCCC2)CC1 | -1.65% (inactive)
O=C(COc1ccc(Br)cc1Cl)NCCO | 0.504% (inactive)
COc1ccc(/C=C(\C#N)C(=O)Nc2ccc(F)cc2)c(OC)c1 | 6.94% (active)
Cc1ccc(-n2cc(-c3ccccc3)c3c(N4CC(C)OC(C)C4)ncnc32)cc1 (stereo unspecified) | 7.76% (active)
CC12CCC(C(=O)Nc3ncc(Cl)cc3Cl)(CC1=O)C2(C)C (stereo unspecified) | 5.35% (active)
COc1ccc(NC(=O)CCN2CCN(C=O)CC2)cc1 | -1.28% (inactive)
COc1ccc(OCCCC(=O)Nc2ccccc2)cc1 | -0.655% (inactive)
CN(C)c1ccc(C=NCC(O)CN=Cc2ccc(N(C)C)cc2)cc1 (stereo unspecified) | 0.679% (inactive)
CCOC(=O)c1sc(NC(=O)C(C)Sc2nnc(CNC(=O)c3ccc(OC)cc3)n2Cc2ccccc2)c(C(=O)OCC)c1C (stereo unspecified) | -1.72% (inactive)

Structure (SMILES) | activation
COCCNc1nc2nonc2nc1N(C)Cc1ccc(C)cc1 | -1.03% (inactive)
CC12c3ccccc3C(c3ccccc31)C1C(=O)N(c3cccc(C(F)(F)F)c3)C(=O)C12 (stereo unspecified) | 1.26% (inactive)
CC(=O)Nc1nc2c(s1)-c1cccc3cccc-2c13 | -0.686% (inactive)
Cc1cccc(NC(=O)CCn2c(=O)oc3ccccc32)c1 | -0.466% (inactive)
COc1cccc(N(CC(=O)NCCSc2ccccn2)S(C)(=O)=O)c1 | 1.03% (inactive)
COc1ccc(N2C(=O)CSC2c2ccccc2F)cc1Cl (stereo unspecified) | -0.327% (inactive)
O=C(CN1C(=O)c2ccc([N+](=O)[O-])cc2C1=O)NC(c1ccccc1)c1ccccc1 | 0.498% (inactive)
Cc1c(Cl)cccc1-n1c(/C=C/c2cccc3ccccc23)nc2ccccc2c1=O | 1.58% (inactive)
Cc1cnc(CN(C)C(=O)CC2(c3ccccc3C)CC(=O)N(CCN(C)C)C2=O)[nH]1 (stereo unspecified) | 1.18% (inactive)
O=C(CN1C(=O)CCC1=O)NC(c1ccccc1)c1ccccc1 | -0.973% (inactive)
COC(=O)C1=CN(Cc2ccc(OC)cc2)C=C(C(=O)OC)C1c1ccc(O)c(OC)c1 | 1.75% (inactive)
Cc1cccc(-n2nc3c(c2NC(=O)CCC2CCCC2)CS(=O)(=O)C3)c1C | -0.834% (inactive)
CCCC1=C(C(=O)OCC)C(c2cccc(F)c2)C(C#N)=C(N)O1 (stereo unspecified) | 0.841% (inactive)
Cc1cccc(CNc2nc3nc(C)cc(C)n3n2)c1 | -0.819% (inactive)
Brc1cnc(NC2CCCCC2)nc1 | 7.99% (active)
O=C(Cc1cccs1)N1CCCCC1c1nc2ccccc2[nH]1 (stereo unspecified) | 0.204% (inactive)
Cc1cccc2cnn(CC(=O)N3CCc4ccccc4C3)c12 | -2% (inactive)
O=C1NCCN(Cc2ccc(F)c(F)c2)C1CC(=O)N1CCCC1 (stereo unspecified) | -0.422% (inactive)
COc1ccc(CCNC(=S)Nc2c(C)n(C)n(-c3ccccc3)c2=O)cc1OC | 0.54% (inactive)

Structure (SMILES) | activation
Cc1nc2cc(C(=O)NCc3ccc4c(c3)OCO4)ccc2n1-c1ccc(OCc2ccccc2)cc1 | 9.26% (active)
COc1ccc(Nc2ncc(-c3ccc(CO)cc3)n3ccnc23)cc1 | -0.0468% (inactive)
O=C1CCC(CCNCc2ccccc2)N1CCc1ccccc1F (stereo unspecified) | 1.45% (inactive)
CCCCCn1c(=S)[nH]c2cc(C(=O)NCc3ccc4c(c3)OCO4)ccc2c1=O | -1.93% (inactive)
O=C(C1CCN(S(=O)(=O)Cc2ccccc2)CC1)N1CCCc2ccccc21 | 8.15% (active)
COc1ccccc1C(=O)CN1CCN(S(=O)(=O)c2ccc(Cl)cc2)CC1 | 1.49% (inactive)
O=C(N/N=C\c1ccccc1Cl)c1ccccn1 | -5.29% (inactive)
O=C(Cn1c(=O)n(Cc2ccc(F)cc2)c(=O)c2cccnc21)Nc1ccccc1F | 0.571% (inactive)
COCc1c(C(=O)N/N=C/c2cccc(F)c2)nnn1-c1nonc1N | -0.56% (inactive)
COCCNc1nc2nonc2nc1N(C)Cc1ccncc1C | 8.73% (active)
Cc1ccccc1CC1(CO)CCCN(C(=O)CN(C)Cc2ccncc2)C1 (stereo unspecified) | 0.125% (inactive)
NC(=O)c1c(NC(=O)CN(C(=O)c2ccco2)C2CCCC2)sc2c1CCCC2 | 3.42% (inactive)
Cc1ccc(Cl)cc1NC(=O)CSc1nnc(-c2ccc(N)cc2)n1C | 0.746% (inactive)
COc1cc2nc(-c3ccc4c(c3)C(=O)N(CCC(C)C)C4=O)oc(=O)c2cc1OC | 5.83% (active)
O=[N+]([O-])c1ccc(Oc2ccc(Cl)c3cccnc23)c(Cl)c1 | 0.725% (inactive)
O=C(Nc1ccc(N2CCOCC2)cc1)c1ccc2nc(Nc3ccncc3)sc2c1 | 0.271% (inactive)
COc1ccc(C(=O)Nc2sc3c(c2C(N)=O)CCCC3)cc1 | 5.12% (active)
COc1ccc(NC(=O)CCC(=O)N/N=C/c2cc(Cl)ccc2O)cc1 | -1.64% (inactive)
